High-throughput results deposited in PubChem by several laboratories.
FAS TE block = FAS thioesterase (human) inhibition | recombinant FAS-TE, OMFH fluorogenic substrate, fluorescence endpoint | inhibition, % at 15 µM | 360,000 tested, 0.67% active | AID 602261;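 active = compounds whose normalised, plate-corrected inhibition of enzyme fluorescence in the single-dose primary screen is 50% or more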;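 also: 0% = DMSO with enzyme and 100% = substrate without enzyme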
Target sequence (P49327 whole entry, looked up): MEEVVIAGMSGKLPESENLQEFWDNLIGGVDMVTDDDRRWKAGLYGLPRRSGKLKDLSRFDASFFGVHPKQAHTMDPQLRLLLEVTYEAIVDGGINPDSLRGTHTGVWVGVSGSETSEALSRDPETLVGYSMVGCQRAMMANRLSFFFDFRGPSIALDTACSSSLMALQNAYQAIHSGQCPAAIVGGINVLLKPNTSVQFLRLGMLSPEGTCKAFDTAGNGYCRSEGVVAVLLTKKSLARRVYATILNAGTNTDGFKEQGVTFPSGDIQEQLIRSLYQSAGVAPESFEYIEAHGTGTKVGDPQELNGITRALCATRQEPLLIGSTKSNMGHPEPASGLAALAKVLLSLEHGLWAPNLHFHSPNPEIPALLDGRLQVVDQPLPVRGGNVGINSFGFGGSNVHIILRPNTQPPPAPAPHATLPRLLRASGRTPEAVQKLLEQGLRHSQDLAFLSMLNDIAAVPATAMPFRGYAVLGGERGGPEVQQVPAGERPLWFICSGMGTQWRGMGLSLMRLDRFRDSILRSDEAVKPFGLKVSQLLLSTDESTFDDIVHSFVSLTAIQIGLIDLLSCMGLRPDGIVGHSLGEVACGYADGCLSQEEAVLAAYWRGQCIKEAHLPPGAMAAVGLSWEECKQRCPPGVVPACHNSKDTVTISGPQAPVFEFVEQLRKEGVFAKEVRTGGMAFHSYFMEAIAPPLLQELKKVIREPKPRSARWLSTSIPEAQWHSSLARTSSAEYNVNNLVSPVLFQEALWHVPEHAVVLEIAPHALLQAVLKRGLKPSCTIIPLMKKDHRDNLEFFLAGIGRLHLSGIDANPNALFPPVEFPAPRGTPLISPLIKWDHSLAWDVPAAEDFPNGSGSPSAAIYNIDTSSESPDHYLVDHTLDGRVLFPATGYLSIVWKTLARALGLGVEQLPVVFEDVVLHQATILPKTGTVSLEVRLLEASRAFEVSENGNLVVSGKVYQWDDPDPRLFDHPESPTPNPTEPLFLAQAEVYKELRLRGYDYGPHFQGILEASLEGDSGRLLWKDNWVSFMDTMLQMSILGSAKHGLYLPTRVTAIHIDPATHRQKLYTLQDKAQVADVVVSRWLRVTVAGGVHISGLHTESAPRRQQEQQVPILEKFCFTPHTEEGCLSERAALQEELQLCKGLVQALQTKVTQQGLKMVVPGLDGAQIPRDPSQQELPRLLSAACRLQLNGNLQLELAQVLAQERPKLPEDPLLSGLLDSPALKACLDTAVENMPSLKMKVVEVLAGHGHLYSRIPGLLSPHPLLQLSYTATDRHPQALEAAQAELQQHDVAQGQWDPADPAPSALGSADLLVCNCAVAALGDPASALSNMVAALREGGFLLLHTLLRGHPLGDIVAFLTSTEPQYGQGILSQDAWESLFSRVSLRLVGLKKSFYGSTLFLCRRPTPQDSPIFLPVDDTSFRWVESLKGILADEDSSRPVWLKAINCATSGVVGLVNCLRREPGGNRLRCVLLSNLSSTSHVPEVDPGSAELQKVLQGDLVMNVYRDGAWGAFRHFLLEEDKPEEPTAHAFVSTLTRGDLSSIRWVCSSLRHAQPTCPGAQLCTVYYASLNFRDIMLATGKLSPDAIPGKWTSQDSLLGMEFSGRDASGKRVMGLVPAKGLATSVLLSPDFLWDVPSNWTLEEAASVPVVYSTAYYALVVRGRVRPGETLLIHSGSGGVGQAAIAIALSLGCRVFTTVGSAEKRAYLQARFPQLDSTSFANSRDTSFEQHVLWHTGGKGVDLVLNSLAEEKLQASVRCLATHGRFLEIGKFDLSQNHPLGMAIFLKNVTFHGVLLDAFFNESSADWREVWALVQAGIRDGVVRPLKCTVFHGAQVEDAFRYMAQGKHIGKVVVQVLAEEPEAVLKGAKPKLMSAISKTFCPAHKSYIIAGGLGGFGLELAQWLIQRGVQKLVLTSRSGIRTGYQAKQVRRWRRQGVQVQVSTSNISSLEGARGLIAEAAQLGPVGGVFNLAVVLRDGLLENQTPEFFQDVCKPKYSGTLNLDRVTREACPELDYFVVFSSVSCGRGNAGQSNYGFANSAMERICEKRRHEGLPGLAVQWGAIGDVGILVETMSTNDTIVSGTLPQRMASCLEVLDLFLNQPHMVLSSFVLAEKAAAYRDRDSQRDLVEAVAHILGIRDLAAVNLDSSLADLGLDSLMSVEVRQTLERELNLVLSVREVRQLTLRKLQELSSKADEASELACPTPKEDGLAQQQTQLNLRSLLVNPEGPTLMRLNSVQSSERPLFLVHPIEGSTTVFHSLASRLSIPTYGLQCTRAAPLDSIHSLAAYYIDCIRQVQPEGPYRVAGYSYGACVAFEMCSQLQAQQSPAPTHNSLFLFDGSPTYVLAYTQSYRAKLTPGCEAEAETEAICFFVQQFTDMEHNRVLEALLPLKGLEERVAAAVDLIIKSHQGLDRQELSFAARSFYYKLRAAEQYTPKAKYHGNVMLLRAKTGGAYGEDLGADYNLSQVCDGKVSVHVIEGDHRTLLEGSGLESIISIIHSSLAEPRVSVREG
CRFR2-BP antag = blocks CRF-induced signaling of the CRF-BP/CRF-R2 complex; HEK293 CRF-R2/CRF-BP, CRF-induced calcium fluorescence; inhibition, % at 11.8 µM; 350,000 tested, 0.59% active;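 active = inhibition of the ligand-induced calcium signal above about 50% at the single tested concentration, limit read from the data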
CendR NRP1 mod = alters CendR peptide binding to human NRP-1. FAM-RPARPAR peptide binding to NRP-1, fluorescence polarization. 360,000 tested, 0.85% active. inhibition, % at 25 µM;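 active = inhibition or corrected inhibition above about 18%, plus a signal ratio from 0.5 to 1.5, limit read from the data, passing the limit was not always enough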
NadD block = inhibitors of Staphylococcus aureus NadD. inhibition, % at 20 µM. purified NadD enzyme, colorimetric absorbance read-out. 360,000 tested, 0.78% active; in the data active = inhibition above about 26%
Myeloid diff 2 = promotes myeloid progenitor differentiation; ER-HoxA9 myeloid progenitors, lysozyme-GFP differentiation, flow cytometry; calls only at 10 µM; 360,000 tested, 1% active;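 active = normalized GFP-positive differentiation at or above the plate's own cutoff, the solvent-only control mean plus 3 SD; inconclusive = no clear call, values can overlap the other calls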;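 also: cells exposed to compound for four days before flow analysis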
FAS-TE conf = FAS thioesterase (human) inhibition, confirmation; shares compounds with FAS TE block; recombinant FAS-TE, OMFH fluorogenic substrate, fluorescence; inhibition, % at 15 µM; 2,300 tested, 45% active; AID 624325;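 active = compounds inhibiting the enzyme by at least 50% at 15 µM in any one of the replicates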;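 also: 0% = enzyme with DMSO only and 100% = wells lacking enzyme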
Numbers without * were called inactive; i = inactive; ? = inconclusive; nt = no result given. A selection: hits, their analogues and other compounds. The true share with any hit is near 3.6%.

SMILES	FAS TE block	CRFR2-BP antag	CendR NRP1 mod	NadD block	Myeloid diff 2	FAS-TE conf
Cc1ccc(N2CC(C)Cn3c2nc2c3c(=O)n(CC(=O)OCc3ccccc3)c(=O)n2C)cc1C (stereo not drawn)	54*	6	0	4	i	5
CC(C)(C)NC(=O)CC1C[C@H](C(=O)N2CCOCC2)[C@@]2(CCC3CCCC3)c3[nH]c4ccccc4c3CCN2C1=O (stereo partly drawn)	81*	-54	-16	0	i	76*
Cn1cc(C(=O)N/N=C/C2=C(N3CCOCC3)C(=C\c3ccccc3)/CC2)ccc1=O	-4	-30	-37	-3	i	nt
CC(NC(=O)Cn1cc([N+](=O)[O-])cn1)c1ccc(C(C)(C)C)cc1 (stereo not drawn)	76*	1	-14	-2	i	55*
CCn1c(SCC(=O)Nc2ccccc2)nc2c(c1=O)SCC2	-2	5	-5	-4	i	nt
Cc1ccc(N)c(C(O)(C(F)(F)F)C(F)(F)F)c1	-3	0	1	-1	i	nt
O=C(Nc1cccc(S(=O)(=O)N2CCOCC2)c1)c1cn(-c2ccccc2)nc1-c1ccccc1	51*	-20	4	4	i	20
CCN1C(=O)[C@H]2[C@@H](c3ccc(C)cc3)N3C(=O)N(c4cccc(Br)c4)C(=O)[C@@]3(Cc3ccccc3)[C@H]2C1=O	67*	-4	-2	2	i	25
O=C(Nc1cc(S(=O)(=O)N2CCOCC2)ccc1O)c1ccc2c(c1)S(=O)(=O)c1ccccc1C2=O	57*	-3	-3	9	i	31
O=C(CCN1C(=O)/C(=C/c2ccco2)SC1=S)Nc1ccc(C(=O)O)c(O)c1	1	-6	-169	3	i	nt
O=C(CSc1nc2cc([N+](=O)[O-])ccc2n1-c1ccccc1)NCc1ccc2c(c1)OCO2	52*	11	-5	1	i	36
O=C(C1CCN(S(=O)(=O)c2cccs2)CC1)N1CCCCC1	1	5	1	-2	i	nt
CCN1C(=O)[C@H]2[C@@H](c3ccc(C)cc3)N3C(=O)N(c4cccc(Cl)c4)C(=O)[C@@]3(Cc3ccc(Cl)cc3)[C@H]2C1=O	86*	-10	-4	2	i	53*
Cc1cccc(/C=N/Nc2cc(N3CCOCC3)nc(N3CCOCC3)n2)c1	16	22	-3	5	i	nt
O=[N+]([O-])c1c(Nc2ccc(O)cc2)cc(Cl)c2nonc12	60*	67*	26*	-7	?	44*
COc1ccc([C@@H]2[C@@H]3C(=O)N(C(C)(C)C)C(=O)[C@@H]3[C@]3(CC(C)C)C(=O)N(c4cccc(Br)c4)C(=O)N23)cc1	58*	-4	4	5	i	40
Cn1cc(Cl)c(/C=C(\C#N)S(=O)(=O)c2ccccc2)n1	-7	-5	4	-3	i	nt
COC(=O)CSc1nnc(C)n1-c1cccc(OC)c1	-9	4	5	1	i	nt
COCc1nnc(NC(=O)c2cccc(NC(=O)C(C)C)c2)s1	0	31	-9	-5	i	nt
O=C1CN(C(=O)c2cc([N+](=O)[O-])ccc2Cl)C(c2ccccc2)c2cc(F)ccc2N1 (stereo not drawn)	86*	-40	-7	2	i	88*
Cc1ccc(C2C3C(=O)N(c4ccc(C)cc4)C(=O)C3N3CCCN23)cc1 (stereo not drawn)	-4	-15	8	1	i	nt
Cc1ccc([N+](=O)[O-])cc1NC(=O)c1ccc(C(C)(C)C)cc1	68*	10	4	-7	i	72*
CCC(=O)N1CC2(CC(c3cccc(NC(=O)CC(c4ccccc4)c4ccccc4)c3)=NO2)C[C@H]1C(N)=O (stereo partly drawn)	1	-7	-4	-7	i	nt
O=C(Nc1nnc(-c2ccc(F)cc2)o1)c1cccc([N+](=O)[O-])c1	56*	6	6	15	i	54*
CCCCC(=O)Nc1nc(-c2ccc(S(=O)(=O)N3CCOCC3)cc2)cs1	88*	-18	2	-7	i	91*
SMILES	FAS TE block	CRFR2-BP antag	CendR NRP1 mod	NadD block	Myeloid diff 2	FAS-TE conf
COc1ccc(-n2c(SCc3ccc([N+](=O)[O-])cc3)nnc2-c2ccccc2)cc1	56*	23	0	-18	i	51*
O=C(CCN1C(=O)/C(=C\c2ccccc2Cl)SC1=S)Nc1cccnc1	57*	6	2	9	i	54*
COc1ccc(C2CC(c3cccs3)=NN2C(=O)CSc2nc(=O)n3cc(C)ccc3n2)cc1 (stereo not drawn)	53*	9	-26	26	i	4
O=[N+]([O-])c1ccc(Sc2nc3ccccc3o2)c([N+](=O)[O-])c1	50*	-9	0	-8	i	49*
Cc1ccc(C(=O)CN(C(=O)c2ccc(Cl)c(Cl)c2)N2C(=O)C3C4C=CC(C4)C3C2=O)cc1 (stereo not drawn)	61*	-26	-5	3	i	30
c1ccc(SC23CCCCN(CCC2)C32OCCO2)cc1 (stereo not drawn)	-1	nt	6	2	i	nt
CC(=O)NNc1nc(-c2ccccc2)cs1	70*	-9	-8	1	i	55*
COc1ccc2c(c1)OC[C@H]1[C@@H]2N2C(=O)[C@@H](C)NC(=O)[C@@]2(C)[C@H]1c1ccccc1	-8	4	5	-3	i	nt
O=C(CSc1ccc([N+](=O)[O-])cc1)NCC1CCCCC1	55*	19	26*	-6	i	62*
CN1CCN(CCCNC(=O)c2ccc(/C=C3\Sc4ccccc4N(Cc4ccc(F)cc4)C3=O)cc2)CC1	6	4	10	-4	i	nt
CSc1ccc(CN2C(=O)C(F)(F)Oc3c(C(C)=O)cccc32)cc1	52*	nt	-1	0	i	59*
CC(C)(C)n1cnc2cc(NC(=O)c3cccs3)ccc21	-2	-6	2	-2	i	nt
CCN(Cc1nc2ccccc2c(=O)[nH]1)C(=O)c1cccc(OCc2c(C)noc2C)c1	-1	-1	6	-2	i	nt
COC(=O)c1cc(C(=O)NCc2ccc3c(c2)OCO3)cc([N+](=O)[O-])c1	59*	16	1	-3	i	71*
CCOC(=O)C1(C)CCN1C(=O)c1ccc(C)cc1 (stereo not drawn)	-1	nt	0	3	i	nt
O=C(c1cccc(S(=O)(=O)N2CCCC2)c1)N1CCCc2ccccc21	0	-4	-2	-5	i	nt
CC(C)N(Cc1ccccc1)C(=O)COC(=O)c1ccc(S(=O)(=O)N2CCOCC2)cc1	2	-9	-1	-1	i	nt
